The results in this text go back to PubChem BioAssay (Tox21).

Assay [1] is described as follows: qHTS RealTime-Glo MT Cell Viability Assay in HEK293 cells - 16 hour (AID 1224872). Further: top concentration of the series differs between compounds; nearly all actives have a fitted effect of over 50% in size. An outline of the steps: (§1)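 Reads taken at 0, 8, 16, 24, 32 and 40 h from the same wells. HEK293 cells (600/well) carried RealTime-Glo reagents from seeding, with compound added after a 5 h settle at 37 C.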
On the technique in general: Quantitative high-throughput screening tests each substance at several concentrations.

A short description of assay [2]: qHTS RealTime-Glo MT Cell Viability Assay in HepG2 cells - 8 hour (AID 1224873). Further: nearly all actives have a fitted effect of over 55% in size. A digest of the protocol:
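Real-time viability: cells seeded at 600 per well together with NanoLuc and cell-permeant prosubstrate, compounds added after 5 h incubation. Luminescence tracked at 0, 8, 16, 24, 32 and 40 h of exposure.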

The nature of assay [3]: qHTS RealTime-Glo MT Cell Viability Assay in HEK293 cells - 40 hour (AID 1224874). Further: nearly all actives have a fitted effect of over 50% in size. The following applies: RealTime-Glo luminescence; max response: stronger effect = lower value. An outline of the steps:
(§2)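 600 HEK293 cells per well, dispensed already mixed with RealTime-Glo MT reagents. Compound dosing came 5 h later. The same wells were read for luminescence at 0, 8, 16, 24, 32 and 40 h of exposure at 37 C.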

A short description of assay [4]: A CellTox Green Cytotoxicity Assay to monitor cytotoxicity in HEK293 cells - 24 hour (AID 1224875). Further: series mostly up to about 77 µM; nearly all actives have a fitted effect of over 45% in size. An outline of the steps:
(§3)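 Dead-cell fluorescence measured kinetically: asymmetric cyanine dye, HEK293, 600 cells/well, 5 h settle, 23 nL cpd/DMSO, 37 C, reads 0–40 h every 8 h.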

The nature of assay [5]: qHTS RealTime-Glo MT Cell Viability Assay in HepG2 cells - 32 hour (AID 1224877). Further: nearly all actives have a fitted effect of over 55% in size. A digest of the protocol:
(§4)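 HepG2 suspension premixed with RealTime-Glo reagents is plated at 600 cells per well and left 5 h at 37 C/5% CO2. Compounds in DMSO then go in, and bioluminescence reflecting viable cell number is recorded over 40 h.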

A short description of assay [6]: A CellTox Green Cytotoxicity Assay to monitor cytotoxicity in HepG2 cells - 40 hour (AID 1224879). Further: nearly all actives have a fitted effect of over 40% in size. Further: potency means the concentration at half of the fitted maximal effect. An outline of the steps: (§5)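 First, HepG2 cells (600/well) mixed with reagent were plated; second, after 5 h at 37 C they received compounds via pintool; third, fluorescence was measured at 0 h through 40 h at 8 h intervals.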
The nature of assay [7]: A CellTox Green Cytotoxicity Assay to monitor cytotoxicity in HEK293 cells - 32 hour (AID 1224881). Further: nearly all actives have a fitted effect of over 40% in size. A digest of the protocol:
as §3

Assay [8] is described as follows: A CellTox Green Cytotoxicity Assay to monitor cytotoxicity in HepG2 cells - 0 hour (AID 1224882). Further: nearly all actives have a fitted effect of over 35% in size. Further: potency means the concentration at half of the fitted maximal effect. An outline of the steps:
as §5

A short description of assay [9]: A CellTox Green Cytotoxicity Assay to monitor cytotoxicity in HepG2 cells - 32 hour (AID 1224883). Further: nearly all actives have a fitted effect of over 50% in size. Further: potency means the concentration at half of the fitted maximal effect. An outline of the steps:
as §5

Assay [10] can be described thus: A CellTox Green Cytotoxicity Assay to monitor cytotoxicity in HEK293 cells - 8 hour (AID 1224884). Further: nearly all actives have a fitted effect of over 35% in size. A digest of the protocol: as §3
Assay [11] is described as follows: qHTS RealTime-Glo MT Cell Viability Assay in HepG2 cells - 16 hour (AID 1224885). Further: nearly all actives have a fitted effect of over 50% in size. An outline of the steps:
as §4

Assay [12] in a line: qHTS RealTime-Glo MT Cell Viability Assay in HEK293 cells - 24 hour (AID 1224886). An outline of the steps: as §1
Assay [13] in a line: qHTS RealTime-Glo MT Cell Viability Assay in HEK293 cells - 8 hour (AID 1224887). A digest of the protocol: as §2
Assay [14] is described as follows: qHTS RealTime-Glo MT Cell Viability Assay in HepG2 cells - 0 hour (AID 1224889). Further: nearly all actives have a fitted effect of over 50% in size. A digest of the protocol:
as §4

Assay [15] is described as follows: A CellTox Green Cytotoxicity Assay to monitor cytotoxicity in HepG2 cells - 8 hour (AID 1224890). Further: nearly all actives have a fitted effect of over 45% in size. Further: potency means the concentration at half of the fitted maximal effect. An outline of the steps:
as §5

Assay [16] in a line: qHTS assay to identify small molecule antagonists of the estrogen receptor alpha (ER-alpha) signaling pathway using the BG1 cell line in the presence of 0.1 nM 17-beta-estradiol - cell viability counter screen (AID 1259241). Further: nearly all actives have a fitted effect of over 40% in size. A digest of the protocol: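 Cells were plated and left 24 hr, compounds in DMSO were pinned in, 17beta-estradiol was added to 0.1 nM final, and after 22 hr CellTiter-Fluor reagent was added for 30 min before fluorescence was read.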

Assay [17] is described as follows: A CellTox Green Cytotoxicity Assay to monitor cytotoxicity in HepG2 cells - 16 hour (AID 1224876). Further: nearly all actives have a fitted effect of over 45% in size. An outline of the steps:
as §5

The nature of assay [18]: A CellTox Green Cytotoxicity Assay to monitor cytotoxicity in HEK293 cells - 16 hour (AID 1224888). Further: nearly all actives have a fitted effect of over 35% in size. An outline of the steps:
as §3

Assay [19] in a line: A CellTox Green Cytotoxicity Assay to monitor cytotoxicity in HepG2 cells - 24 hour (AID 1224878). Further: nearly all actives have a fitted effect of over 45% in size. Further: potency means the concentration at half of the fitted maximal effect. A digest of the protocol: as §5
Assay [20] in a line: qHTS RealTime-Glo MT Cell Viability Assay in HEK293 cells - 0 hour (AID 1224880). A digest of the protocol: as §2

Each structure is given as a SMILES string. “And” between values parts separate entries of the source, which are not always exact repeats. Identical values can stand only once. Inconclusive results are not listed. More than one record can exist for a structure, and the calls need not agree. The source made the active and inactive calls. The call rests on the fitted dose curve; in most records, active means well fitted curve in the direction sought with a large enough effect in the repeat runs; inconclusive means weak or mixed curves; inactive means no such curve, though single readings can be large; an effect the other way counts as inactive or inconclusive.
On the % scale 0 is the no-effect control and ±100 the full control effect.

Consider `O=C(O)C(Br)Br`, for which the result in assay [1], in assay [2], in [5], in assay [11], in [12] and in [13] was inactive. Further, the outcome in assay [14] and in assay [16] was inactive. For the same compound, the max response in assay [3] is -0.855% (inactive) and 1.09% (inactive). The Potency result in [4], in [6], in assay [7], in [8], in assay [9] and in assay [10] was “inactive” each time. Further, the Potency result in [15] is “inactive”.
Regarding `CC(C)(C)C(=O)CCl`, the result in [1], in [2], in assay [5], in [11], in [12] and in assay [13] was inactive. Further, the result in assay [14] and in assay [16] was inactive. Further, the max response in [3] was 4.78% (inactive) and -0.671% (inactive). Besides, the Potency result in assay [4], in assay [17], in [7], in assay [8], in [9] and in [18] was “inactive” each time. The Potency entry in assay [15] was “inactive”.
For the compound `[N-]=[N+]=CC(=O)OC[C@H](N)C(=O)O`, the compound was called inactive in assay [1], in assay [2], in assay [5], in [20], in assay [11] and in [12]. Also, the result in assay [13], in assay [14] and in assay [16] was inactive. The max response in assay [3] is 8.97% (inactive) and 11.4% (inactive). Besides, the Potency result in assay [4], in assay [7] and in assay [18] was “inactive” in each case. The Potency was 24.5 µM (active) and inactive in assay [19]; 43.6 µM (active) and inactive in assay [6]; 34.7 µM (active) and inactive in assay [8]; 38.9 µM (active) and inactive in assay [9]; 38.9 µM (active) and inactive in assay [15].
Turning to `Cc1ccc(N)cc1`, the call in assay [1], in assay [2], in assay [5], in assay [11], in [12] and in [13] was inactive. Moreover, the compound was called inactive in [14] and in assay [16]. For the same compound, the max response in assay [3] was -16.7% (inactive) and 1.44% (inactive) and -0.523% (inactive). In addition, the Potency entry in assay [4], in [19], in assay [7], in assay [8], in [9] and in assay [18] was “inactive” throughout. The Potency entry in [15] is “inactive”.
For `CN1C(=O)CCS(=O)(=O)C1c1ccc(Cl)cc1` (stereo unspecified), the compound was classed as inactive in [1], in [2], in [5], in assay [11], in [12] and in [13]. Also, the outcome in assay [14] and in assay [16] was inactive. Moreover, in [3], the max response was 4.07% (inactive) and -0.966% (inactive). In addition, the Potency result in assay [17], in [19], in assay [6], in assay [7], in [8] and in assay [9] was “inactive” throughout. The Potency entry in assay [18] and in assay [15] was “inactive” in each case.
`ClCCOCCCl`: the result in assay [1], in [2], in assay [5], in assay [20], in assay [11] and in assay [12] was inactive. Besides, the compound was classed as inactive in assay [13], in assay [14] and in assay [16]. Besides, the max response in assay [3] was -3.17% (inactive) and -5.17% (inactive). Further, the Potency entry in [4], in [6], in assay [7], in assay [8], in assay [9] and in [18] was “inactive” throughout. In addition, in [15], the Potency entry is “inactive”.
Take `COP(=S)(OC)Oc1ccc(SC)c(C)c1`: the compound was called inactive in assay [1], in [2], in [5], in assay [20], in assay [11] and in [12]. Besides, the result in assay [13], in assay [14] and in assay [16] was inactive. In addition, the max response in [3] is -4.14% (inactive) and -8.35% (inactive) and 5.42% (inactive). In addition, the Potency result in assay [4], in [6], in [7], in assay [8], in assay [9] and in [10] was “inactive” in each case. Moreover, the Potency entry in assay [15] was “inactive”.
With `Cc1cccc(N)c1C`, the call in assay [1], in assay [2], in [5], in assay [20], in [11] and in [12] was inactive. In addition, the compound was classed as inactive in assay [13], in assay [14] and in [16]. In addition, in assay [3], the max response was -0.402% (inactive) and 10.2% (inactive). Also, the Potency entry in assay [4], in [19], in [6], in assay [7], in assay [8] and in [9] was “inactive” each time. The Potency entry in assay [18] and in [15] was “inactive” throughout.
With `O=[N+]([O-])c1ccc(Cl)cc1`, the compound was called inactive in assay [1], in assay [2], in [5], in assay [20], in assay [11] and in assay [12]. For the same compound, the compound was classed as inactive in assay [13], in [14] and in assay [16]. The max response in [3] is 4.49% (inactive) and 2.44% (inactive). Moreover, the Potency result in assay [17], in [19], in assay [7], in assay [8], in [9] and in [10] was “inactive” in each case. The Potency result in assay [15] was “inactive”.
Take `CNC(=O)O/N=C/C(C)(C)S(C)(=O)=O`: the compound was called inactive in assay [1], in [2], in [5], in assay [11], in [12] and in [13]. Moreover, the compound was classed as inactive in assay [14] and in assay [16]. Further, the max response in assay [3] is 3.09% (inactive) and 0.619% (inactive). The Potency entry in assay [4], in assay [17], in assay [7], in assay [8], in [9] and in assay [10] was “inactive” in each case. Besides, the Potency entry in assay [15] was “inactive”.
Regarding `CN(C)CCC#N`, the compound was called inactive in [1], in [2], in [5], in assay [11], in [12] and in [13]. The compound was called inactive in assay [14] and in assay [16]. The max response in assay [3] was 6.53% (inactive) and 12.6% (inactive). Besides, the Potency entry in [4], in assay [19], in assay [6], in [7], in [8] and in assay [9] was “inactive” in each case. The Potency entry in [10], in assay [18] and in [15] was “inactive” in each case.
Turning to `CC(C)CCCCCCOC(=O)c1ccccc1C(=O)OCCCCCCC(C)C`, the compound was classed as inactive in assay [1], in [2], in assay [5], in [11], in [12] and in assay [13]. Moreover, the outcome in assay [14] and in [16] was inactive. The max response in [3] is 12.6% (inactive) and 8.04% (inactive) and 6.43% (inactive). For the same compound, the Potency entry in [4], in assay [19], in assay [7], in assay [8], in assay [9] and in assay [18] was “inactive” in each case. In addition, the Potency result in assay [15] was “inactive”.
Regarding `CNC(=O)O/N=C(\SC)C(=O)N(C)C`, the compound was called inactive in assay [1], in assay [2], in assay [5], in assay [20], in [11] and in assay [12]. Moreover, the compound was called inactive in assay [13], in [14] and in assay [16]. In addition, the max response in [3] was -3.21% (inactive) and 9.55% (inactive). The Potency entry in assay [4], in assay [19], in [6], in assay [7], in [8] and in assay [9] was “inactive” throughout. Further, the Potency result in [18] and in [15] was “inactive” each time.
For `COC(C)(C)CCCC(C)C/C=C/C(C)=C/C(=O)OC(C)C` (stereo unspecified), the outcome in assay [1], in assay [2], in assay [5], in assay [20], in [11] and in [12] was inactive. Besides, the call in [13], in [14] and in assay [16] was inactive. The max response in assay [3] was 0.0106% (inactive). Moreover, the Potency entry in [17], in [19], in assay [6], in [7], in assay [8] and in assay [9] was “inactive” in each case. The Potency entry in assay [10], in assay [18] and in assay [15] was “inactive” in each case.
On to `O=C(O)c1cc(Oc2ccc(C(F)(F)F)cc2Cl)ccc1[N+](=O)[O-]`, for which the outcome in assay [1], in assay [2], in assay [5], in [20], in assay [11] and in [12] was inactive. Also, the call in [13], in assay [14] and in assay [16] was inactive. In addition, the max response in assay [3] is 3.72% (inactive) [middle of 4 runs]. Also, the Potency entry in assay [4], in assay [6], in assay [7], in [8], in assay [9] and in assay [10] was “inactive” in each case. Besides, in assay [15], the Potency result was “inactive”.
